Results filed as inconclusive are left out. Unmarked numbers belong to inactive results. Calls come from the whole dose curve; as a rule, active = well fitted inhibition curve with a large enough effect; inconclusive = small, poorly fitted or top-dose-only effect; inactive = flat fitted curve, though single readings scatter.
Assay: qHTS to identify inhibitors of the type 1 interferon - major histocompatibility complex class I in skeletal muscle: primary screen against the NCATS Pharmaceutical Collection (AID 1347407)
Conditions: human skeletal muscle cells, IFN-b-induced MHC-I HiBiT luminescence, 24 h; series mostly up to 45.9 µM; activity change, negative = inhibition: at the top concentration
Source text: Assay Submitter (PI): Travis B. Kinder Ph.D. & James Inglese Ph.D.
Assay Development and Screening Technology Laboratory (ADST)
National Center for Advancing Translational Sciences (NCATS), Rockville, MD
National Institute of Health (NIH), Bethesda, Maryland
Idiopathic inflammatory myopathies, collectively referred to as myositis, are a group of rare autoimmune diseases characterized by skeletal muscle inflammation, weakness, and usually accompanied by systemic pathologies of the skin, lungs, or vasculature. Current immunosuppressive therapies and glucocorticoids are often not curative and are accompanied by harsh side effects, especially in children with juvenile myositis. We initiated a drug repurposing and development program to identify more targeted, less toxic therapeutics to treat myositis. Although its cause is not known, muscle from a subset of patients have an abundance of the inflammatory type 1 interferon (IFN) and a down-stream product major histocompatibility complex class I (MHC class I), which are both thought to contribute to damage and weakness. We conducted quantitative high throughput screening on 6,576 compounds (4,679 unique) through a series of cell-based assays to identify those that inhibit the IFN-stimulated expression of MHC class I in muscle precursor cells (myoblasts). The compound identification and evaluation strategy utilized a primary screen with reporter-tagged MHC class I in genome-engineered myoblasts, ATP content counter screen for viability, HLA-ABC immunofluorescence secondary screen, and HLA-B RT-qPCR tertiary screen.
The primary screen utilized CRISPR/Cas9 genome-engineering of immortalized human myoblasts, C25cl48, where a pro-luminescent reporter HiBit was fused to the C-terminus of endogenous MHC class I allele HLA-B*08:01 (HLA-B HiBit myoblasts). HiBit is an 11 amino acid fragment of NanoLuc luminescent reporter (Promega Corporation), and when complexed to the larger LgBit fragment, the reconstituted enzyme produces light in the presence of furimazine substrate (Schwinn et al., 2018). Briefly, HLA-B HiBit myoblasts were plated into 1536-well plates, treated with 4.0 ng/ml human IFN-beta and 2,816 compounds from the NCATS Pharmaceutical Collection (NPC) that contains all drugs approved in the US, EU, and Japan (Huang et al., 2011) in an 8-point, 1:5 titration with a high final concentration of 46 uM. After 24 hrs of treatment, cells were assayed by Nano-Glo HiBiT Lytic Detection System (Promega) and luminescence measured by a ViewLux 1430 Ultra HTS (Perkin Elmer).
Huang R, Southall N, Wang Y, Yasgar A, Shinn P, Jadhav A, Nguyen D-T, Austin CP. 2011. The NCGC pharmaceutical collection: a comprehensive resource of clinically approved drugs enabling repurposing and chemical genomics. Sci Transl Med 3:80ps16. doi:10.1126/scitranslmed.3001862
Schwinn MK, Machleidt T, Zimmerman K, Eggers CT, Dixon AS, Hurst R, Hall MP, Encell LP, Binkowski BF, Wood K V. 2018. CRISPR-Mediated Tagging of Endogenous Proteins with a Luminescent Peptide. ACS Chem Biol 13:467-474. doi:10.1021/acschembio.7b00549
PROTOCOL TABLE (as described by Inglese et al., 2007)
SEQUENCE No. (e.g., 1, 2, 3, etc.); […] (e.g., Cells, Incubation, Reagent, etc.); VALUE; DESCRIPTION
1a; Cells; 5 uL; Use a Multidrop Combi (Thermo Scientific) to seed 350 cells/well into nine Greiner 1536 well white/solid bottom, high base, TC plates in 5 ul/well of iHSKM growth medium (GM) without dexamethasone into columns 1+2. Add metal lids with gas-exchange holes
1b; Cells; 5 uL; Use a Multidrop Combi (Thermo Scientific) to seed 350 cells/well into nine Greiner 1536 well white/solid bottom, high base, TC plates in 5 ul/well of iHSKM GM without dexamethasone + 4 ng/ml IFN-b into columns 3 - 48. Add metal lids with gas-exchange holes
2; Incubate; 1 hr; Incubate at 37 C, 5% CO2, 95% RH
[…]
With `CCN(CC)CCN` the “activity change, negative = inhibition” value was -3.13%.
In the case of `Cn1c(=O)c2c(ncn2CC(=O)O)n(C)c1=O`, the “activity change, negative = inhibition” value is reported as 7.36%.
With `N[C@@H](Cc1cc(I)c(O)c(I)c1)C(=O)O` the “activity change, negative = inhibition” value was -10.5%.
With `CCC(C(=O)NC(=O)NC(C)=O)c1ccccc1` (stereo not given) the “activity change, negative = inhibition” value was -1.22%.
For `O=C(O)Cn1cnnn1`, the “activity change, negative = inhibition” value was 3.44%.
In the case of `CCOC(=O)C(=O)CCc1ccccc1`, the “activity change, negative = inhibition” value is reported as -18%.
In the case of `Cc1ccc(/C=N/n2c(-c3ccccc3)csc2=S)cc1`, the “activity change, negative = inhibition” value is reported as -5.18%.
With `Brc1ccccc1-c1ccccc1` the “activity change, negative = inhibition” value was -6.04% [at 92.2 µM].
For `CCOC(=O)c1ccc(O)c(O)c1`, the “activity change, negative = inhibition” value was 2.8%.
`NCC[C@H](O)C(=O)N[C@@H]1C[C@H](N)[C@@H](O[C@H]2O[C@H](CN)[C@@H](O)[C@H](O)[C@@H]2O)[C@H](O)[C@@H]1O[C@H]1O[C@H](CO)[C@@H](O)[C@H](N)[C@@H]1O` gave an activity change, negative = inhibition of -1.93% [at 0.727 µM].
With `O=C(OCC1(COC(=O)c2cccnc2)CCCC(COC(=O)c2cccnc2)(COC(=O)c2cccnc2)C1O)c1cccnc1` the “activity change, negative = inhibition” value was -19.6%.
With `COCCc1ccccn1` the “activity change, negative = inhibition” value was -1.47%.
With `O=C(NO)c1ccccc1` the “activity change, negative = inhibition” value was -1.02% [at 92.2 µM].
For `O=C(O)c1ccccc1Nc1cc(Cl)ccc1C(=O)O`, the “activity change, negative = inhibition” value was 0.376% [at 19 µM].
For `CN(C)CCN1CCN(c2cccc(Cl)c2)C1=O`, the “activity change, negative = inhibition” value was 2.09%.
In the case of `C/C(=N\O)[C@@H](C)NCC(C)(C)CN[C@H](C)/C(C)=N/O`, the “activity change, negative = inhibition” value is reported as -3.81%.
With `CN(C(=O)C(Cl)Cl)c1ccc(OC(=O)c2ccco2)cc1` the “activity change, negative = inhibition” value was -7.38%.
For `COCCc1ccc(OCC2CO2)cc1` (stereo not given), the “activity change, negative = inhibition” value was -7.41%.
With `O=c1[nH]c2ccccc2c(=O)n1CCCl` the “activity change, negative = inhibition” value was 3.37%.
For `COc1cc2c(cc1OC)C(=O)CC2`, the “activity change, negative = inhibition” value was 3.89%.
In the case of `COc1cc(S(N)(=O)=O)cc(C(=O)O)c1OC`, the “activity change, negative = inhibition” value is reported as -4.93%.
For `Cc1ccc(C(C)OC(=O)C2(C)CCC(C(=O)O)C2(C)C)cc1` (stereo not given), the “activity change, negative = inhibition” value was -3.06%.
With `CCOC(=O)NNc1nncc2ccccc12` the “activity change, negative = inhibition” value was -3.98%.
For `O=[N+]([O-])c1cncn1CCN1CCOCC1`, the “activity change, negative = inhibition” value was -4.53%.
With `C[C@H]1C[C@H]2[C@@H]3CCC4=CC(=O)C=C[C@]4(C)[C@H]3C(=O)C[C@]2(C)[C@@]1(O)C(=O)CO` the “activity change, negative = inhibition” value was -5.87%.
In the case of `COc1cc2c(cc1OC)CN(C(=O)[C@H](C)N[C@@H](CCc1ccccc1)C(=O)O)[C@H](C(=O)O)C2`, the “activity change, negative = inhibition” value is reported as -0.212%.
With `Nc1cc(C(F)(F)F)ccc1S` the “activity change, negative = inhibition” value was -0.492%.
For `CCNC(=O)NCCCOc1cccc(CN2CCCCC2)c1`, the “activity change, negative = inhibition” value was -7.49%.
For `CC(C)NC(=O)c1ccc(C=O)cc1`, the “activity change, negative = inhibition” value was 12.9%.
For `COc1ccc(OC(=O)N(CC(=O)O)Cc2ccc(OCCc3nc(-c4ccccc4)oc3C)cc2)cc1`, the “activity change, negative = inhibition” value was -11.8%.
In the case of `CN1Cc2cc(C(=O)N3CCC(C4CCNCC4)CC3)ccc2NC(CC(=O)O)C1=O` (stereo not given), the “activity change, negative = inhibition” value is reported as -2.42%.
With `CO[C@@]1(NC(=O)CSC[C@@H](N)C(=O)O)C(=O)N2C(C(=O)O)=C(CSc3nnnn3C)CS[C@@H]21` the “activity change, negative = inhibition” value was 8.95%.
For `COc1ccccc1OCC1CNC(=O)O1` (stereo not given), the “activity change, negative = inhibition” value was -8.83%.
For `CN(C)C(=O)CNC(=O)Cc1ccccc1`, the “activity change, negative = inhibition” value was 3.37%.
In the case of `CCCCCN(CCCOC)C(=O)C(CCC(=O)O)NC(=O)c1ccc(Cl)c(Cl)c1` (stereo not given), the “activity change, negative = inhibition” value is reported as -6.98%.
For `CC(C(=O)O)c1ccc(/C=C2\CCCCC2=O)cc1` (stereo not given), the “activity change, negative = inhibition” value was -16.8%.
For `COC(=O)/C=C\C(=O)OC`, the “activity change, negative = inhibition” value was -0.378%.
In the case of `Nc1c(I)cc(I)c(C(=O)N(CCC(=O)O)c2ccccc2)c1I`, the “activity change, negative = inhibition” value is reported as -3.41%.
With `CN(C)CCCOC1(Cc2ccccc2)CCCCCC1` the “activity change, negative = inhibition” value was 3.51%.
For `CCCc1ccc(OCC(=O)N2CCN(C(=O)COc3ccc(CCC)cc3OC)CC2)c(OC)c1`, the “activity change, negative = inhibition” value was -0.401%.

Reference: PubChem BioAssay (NCATS)
% is set by controls: 0 for no effect and ±100 for the full control effect.
